tim23-1 inh: inhibits growth of tim23-1 mutant yeast | S. cerevisiae tim23-1 growth, BacTiter-Glo luminescence, 24 h | inhibition, % at 20 µM | 1.3% of 330,000 active;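 active means growth inhibition of the mutant yeast at or above 50%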;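 further: temperature-sensitive mutant grown at 25 °C; plate controls were DMSO-treated mutant yeast for no effect and medium wells lacking yeast for full effect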
NALP1 inh: NALP1 inhibition. inhibition, % at 10 µM. 0.61% of 280,000 active. AID 2071. S. cerevisiae NALP1/ASC/caspase-1 growth, X-gal OD620, 72 h; in the data active means inhibition mostly above about 24%, no sharp cut-off; inactive means mostly below about 32%
TIM10 inh: growth inhibitors of TIM10 yeast strain | S. cerevisiae TIM10 strain growth, BacTiter-Glo luminescence, 24 h | inhibition, % at 10 µM | 1.4% of 330,000 active | AID 463195;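 active means inhibition of 40% or more at the single tested concentration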;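 further: wild-type TIM10 isogenic control strain grown at permissive 25 °C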
V-ATPase pH: alters yeast V-ATPase proton transport. S. cerevisiae, pHLuorin cytosolic pH fluorescence. response, % at 10 µM. 0.37% of 350,000 active. AID 504577; in the data active means response mostly above about 7.3%, no sharp cut-off; inactive means mostly below about 5.4%; further: actives read high
tim10-1 inh: growth inhibitors of tim10-1 mutant yeast; 2.2% of 330,000 active; S. cerevisiae tim10-1 ts strain growth, BacTiter-Glo, 24 h; AID 463190; inhibition, % at 20 µM;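 active means inhibition of at least 40%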;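 further: mutant grown at 25 °C; 0% = DMSO wells with yeast and 100% = wells holding no yeast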
NALP3 yeast inh: NALP3 inhibition in yeast; Yeast reconstituted NLRP3/ASC/caspase-1, beta-gal luminescence, 24 h; inhibition, % at 10 µM; 0.39% of 330,000 active; AID 2825;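 active means inhibition of 50% or more; inactive means inhibition below 50%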;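 further: plate controls were induced DMSO wells for no effect and uninduced yeast grown without galactose for full effect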
tim23-1 conf: tim23-1 yeast growth inhibition, confirmed | shares compounds with tim23-1 inh | S. cerevisiae tim23-1 growth, BacTiter-Glo luminescence, 24 h | inhibition, % at 20 µM | 83% of 4,400 active | AID 463218;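 active means inhibition above about 39% in either of two replicate wells at 20 µM, limit read from the data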;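 further: temperature-sensitive tim23-1 mutant grown at 25 °C; 0% = DMSO wells with yeast and 100% = medium wells without yeast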
Starred values were filed as active, the others as inactive; . = no result shown. Most compounds without a hit are left out; they make up all but 4.2% or so of the library.

SMILES	tim23-1 inh	NALP1 inh	TIM10 inh	V-ATPase pH	tim10-1 inh	NALP3 yeast inh	tim23-1 conf
Fc1ccc(-c2n[nH]c(=S)n2Cc2ccccc2)cc1	56*	-2	36	2	16	5	29
Cc1ccc2cccc(OCCOCCOc3ccccc3Br)c2n1	19	8	20	7	7	11	.
COc1ccc(-c2ccnc3c(Br)c(C)nn23)cc1	50*	.	13	4	32	25	53*
O=C(C#Cc1ccccc1)Nc1cccc(F)c1	54*	.	39	0	7	44	52*
O=C(CCC(=O)N1CCN(c2cccc(Cl)c2)CC1)c1cccs1	8	.	-23	-1	-10	8	.
O=C(Nc1ccc(Cl)cc1)NC1CCCC1Cc1ccco1 (stereo not drawn)	26	5	33	-3	33	14	.
Cc1nc2ccc(Cl)cc2c(-c2ccccc2Cl)c1CC(=O)O	13	12	6	1	-1	-2	.
Cn1c(-c2sc3ccccc3c2Cl)n[nH]c1=S	52*	11	29	-2	27	18	44*
Cc1ccc(NC(=O)CCCNC(=O)c2ccc(Cl)cc2)c(O)c1	-2	9	-13	-3	-6	16	.
CCN(CC)c1ccc(C(=S)NCc2ccccc2)cc1	12	27	8	-3	0	26	.
NNc1ncnc2scc(-c3ccc(Cl)cc3)c12	58*	25	31	-3	6	4	50*
CCCCNc1c(-c2ccc(OC)c(SC(C)CC)c2)nc2cc(C)ccn12 (stereo not drawn)	55*	.	20	1	29	31	51*
COc1ccccc1NC(=O)c1cccc(NC(=O)c2ccco2)c1	57*	-5	17	0	26	14	45*
CC1CC1C(=O)Nc1nc(-c2ccccc2)cs1 (stereo not drawn)	53*	45	36	2	25	23	47*
Cc1ccc(SCC(=O)Nc2nnc(C(C)(C)C)s2)cc1	-7	5	-10	0	-9	20	.
O=c1c(-c2ccccc2)c1-c1ccccc1	58*	5	-14	.	16	20	-11
CCOc1ccc(-c2cccc(NC(=O)c3ccco3)c2)nn1	54*	.	-24	1	13	11	14
Cc1oc(C)c(C(=O)O)c1C(=O)O	-10	11	-2	4	5	-8	.
CC1(C)Cc2c(cnn2-c2ccc(F)cc2)C(NC(=O)c2cnccn2)C1 (stereo not drawn)	28	0	13	3	32	-1	.
CCCCC(=O)NC(c1ccc(N(CC)CC)cc1)c1ccc2cccnc2c1O (stereo not drawn)	44	6	-71	4	-5	14	.
CC1CC(C)CN(C(=O)c2ccc(S(=O)(=O)N3CCCC3)cc2)C1 (stereo not drawn)	15	2	13	-4	1	3	.
CCN(CC)CCCN(C(=O)c1ccco1)c1nc(-c2ccc(C)cc2)cs1	5	16	14	-3	23	15	.
CCc1ccc(OCC(=O)N2CCN(c3ccccn3)CC2)c(Br)c1	53*	6	26	-4	37	26	38
CCn1c(CNc2ccc(Cl)cc2)nnc1SCC#N	-4	-1	-5	2	19	9	.
CC(C)COC(=O)c1cccc2c1-c1ccccc1/C2=N\O	8	4	26	-2	34	6	.
Cc1nn(Cc2c(Cl)cccc2Cl)c(C)c1NC(=O)c1sc2ccccc2c1Cl	-14	-6	6	6	15	13	.
CCOc1cc(-c2nc3ccccc3s2)ccc1O	59*	14	27	4	35	28	37
CC1(C)CC(=O)/C(=C(\O)c2ccccc2)C(=NCCO)C1	12	27	11	1	10	10	.
FC(F)(F)c1nnc2ccc(N3CCCC3)nn12	2	2	4	-5	-7	18	.

Source: PubChem
